SW480 rereplic: A quantitative high throughput screen for small molecules that induce DNA re-replication in SW480 colon adenocarcinoma cells. SW480 DNA re-replication, Hoechst DNA content imaging, 48 h. Potency, µM (highest dose often 46.1 µM), inactives show top-dose re-replication activation, most hits filed as activators. hit rate 1.8% among 340,000; note: potency is the fitted concentration of half-maximal effect; % of control where 0% means no effect; nearly all actives have a fitted effect of over 55% in size
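Compounds, transferred as 23 nL by pin tool, were incubated with cells for 48 hr; DNA content per nucleus was then quantified by Hoechst staining and fluorescence plate imaging.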
IL1B secr inh: qHTS for Inhibitors of Inflammasome Signaling: IL-1-beta AlphaLISA Primary Screen; THP-1 LPS/ATP IL-1B secretion, AlphaLISA, 16 h; active compounds read low; activity change, % at 57.5 µM; hit rate 4.7% among 360,000; AID 743279, 2014; in the data active = activity change below about -50%; inconclusive = mostly about -30% to -49%; note: % is set by controls: 0 for no effect and ±100 for the full control effect
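Secreted IL-1B measured by AlphaLISA bead assay after 16 h compound exposure of THP-1 cells; compounds (final up to 57.5 uM) added 1 h before LPS (250 ng/mL) and ATP (1.25 mM) stimulation; lower signal means less secretion.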
Gal4-VP16 FLuc: VP16 counterscreen qHTS for inhibitors of ROR gamma transcriptional activity | Drosophila S2 Gal4-VP16 UAS-luciferase, luminescence, 20 h | hit rate 3.5% among 310,000 | Potency, µM (doses to about 53.6 µM), for the others: at the highest dose activity, negative = inhibition, actives largely listed as inhibitors;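 note: Gal4-VP16 expression switched on by copper sulfate through the metallothionein promoter; potency is the fitted concentration of half-maximal effect; % is set by controls: 0 for no effect and ±100 for the full control effect; nearly all actives have a fitted effect of over 50% in size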
MCF10A rereplic: A quantitative high throughput screen for small molecules that induce DNA re-replication in MCF 10a normal breast cells. hit rate 2.9% among 350,000. MCF 10A DNA re-replication, Hoechst nuclear intensity, 48 h. Potency, µM (series often up to 46.1 µM), without a hit: at the highest dose activity, positive = re-replication, usual class: activators; note: potency is the fitted concentration of half-maximal effect; % of control where 0% means no effect; nearly all actives have a fitted effect of over 50% in size
RORg inh: qHTS for inhibitors of ROR gamma transcriptional activity; Nuclear receptor ROR-gamma (Mus musculus), P51450; Drosophila S2 Gal4-RORgamma UAS-luciferase reporter, 20 h; Potency, µM (series often up to 53.6 µM), for inactives: at the highest dose activity change, negative = inhibition, most hits filed as inhibitors; hit rate 5.4% among 310,000; AID 2551, 2010; note: potency is the fitted concentration of half-maximal effect; % is set by controls: 0 for no effect and ±100 for the full control effect; nearly all actives have a fitted effect of over 60% in size
Target sequence (P51450 whole entry, looked up, the tested form may be a part): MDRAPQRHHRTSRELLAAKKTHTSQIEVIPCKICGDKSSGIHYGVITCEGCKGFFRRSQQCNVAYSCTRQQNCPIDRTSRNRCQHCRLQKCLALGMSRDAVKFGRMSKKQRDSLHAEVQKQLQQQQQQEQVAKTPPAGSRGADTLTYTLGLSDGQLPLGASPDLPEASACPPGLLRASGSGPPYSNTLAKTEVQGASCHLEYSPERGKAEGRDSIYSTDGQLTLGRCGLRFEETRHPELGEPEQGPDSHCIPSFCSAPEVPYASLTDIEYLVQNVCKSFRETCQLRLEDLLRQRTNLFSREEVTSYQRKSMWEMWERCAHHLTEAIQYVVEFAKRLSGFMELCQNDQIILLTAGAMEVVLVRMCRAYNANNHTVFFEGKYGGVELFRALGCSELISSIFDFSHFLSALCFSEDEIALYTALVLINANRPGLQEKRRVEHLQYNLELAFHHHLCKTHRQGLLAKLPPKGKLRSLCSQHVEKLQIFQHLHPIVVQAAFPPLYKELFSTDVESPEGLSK
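Stable Schneider cell line, Gal4 DNA-binding domain fused to ROR gamma, UAS-luciferase. Cmpd 1 hr RT → CuSO4 700 uM final → 20 hr RT → luciferase reagent 10 min → luminescence.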
* hit, by the source's call; ? = inconclusive; nt = not tested or not shown; [ ] = remark or other dose. Compounds with a hit are over-represented: about 11% of the library has one in this group of screens. Unless noted, calls come from the whole dose curve; as a rule, active = well fitted curve in the direction sought with a large enough effect; inconclusive = small, poorly fitted or top-dose-only effect, or another doubt; inactive = no such curve, though single readings can be large; an effect the other way counts as inactive or inconclusive.

SMILES	SW480 rereplic	IL1B secr inh	Gal4-VP16 FLuc	MCF10A rereplic	RORg inh
Cc1nnc(NC(=O)c2sc3nc(-c4cccs4)cc(C(F)(F)F)c3c2N)s1	4%	-22	?	?	4µM*
CCN(CC(=O)Nc1cccc(S(=O)(=O)N(C)c2ccccc2)c1)Cc1ccccc1	-11%	5	nt	2%	nt
CCN(CC)C(=O)C1=C(C)Nc2nnnn2C1c1cccnc1 (configuration not stated)	2%	23	-7%	3%	9%
CCc1ccc(-c2nc(C(N)=O)c3[nH]c(=O)n(-c4ccccc4OC)c3n2)cc1	9.2µM*	48	-5%	?	?
N#CCCN(C(=O)COC(=O)CCc1ccccc1)c1ccccc1	-1%	-10	-9%	0%	12%
Cc1cccc(C)c1NC(=O)CSc1n[nH]c(=O)n1C1CC1	?	15	nt	0%	nt
CCOc1ccc(C(=O)NNC2CC(=O)N(Cc3ccc(Cl)cc3)C2=O)cc1OC (configuration not stated)	-1%	-14	1.3µM*	0%	3.2µM*
Cc1ccc(NC(=S)NCC2CCN(C(C)c3ccccc3)C2)cc1C (configuration not stated)	-3%	-29	?	0%	8.9µM*
CC(=O)C12OC(C)(C)OC1CC1C3CCC4=CC(=O)C=CC4(C)C3(F)C(O)CC12C (configuration not stated)	-4%	-57*	nt	?	nt
CCC[N+]1(CC#CCC(c2ccccc2)c2ccccc2)CCCCC1	23%	-85*	-3%	29%	26%
O=C(/C=C/c1cccs1)Nc1scc(-c2ccccc2)c1C(=O)O	6%	-9	13µM*	29%	10µM*
COc1ccc(NC(=S)N(CCc2c(C)[nH]c3ccccc23)Cc2ccco2)cc1	5%	?	1%	7%	?
CC(C)(C)Cc1c(-c2ccc(F)cc2)nc2ccc(Cl)cn12	nt	43	nt	nt	nt
CCn1cc(CN2CCC(C(=O)Nc3ccc(Oc4cccnc4)cc3)CC2)cn1	-6%	0	0%	-2%	-18%
CCCN(CC(=O)Nc1ccccc1OC)C(=O)Cn1[nH]c(=O)c2ccccc2c1=O	-9%	0	nt	6%	nt
CCOC(=O)CSc1n[nH]c(-c2cccnc2)n1	-8%	-81*	3%	-1%	0%
CCCCN1CC(COCc2ccccc2)Oc2cccc(OCc3ccc(OC)cc3)c2S1(=O)=O (configuration not stated)	nt	15	nt	nt	nt
COc1ccc([C@@H](OC)[C@@]2(Cc3ccc(O)cc3)N=C(N)N(C)C2=O)cc1	2%	-11	nt	25%	nt
CCOC(=O)C1CCCN(C(=O)Cc2ccc(OC)c(OC)c2)CC1 (configuration not stated)	nt	41	nt	nt	nt
COc1cccc(NC(=O)c2ccc(NCCCN3CCC(C)CC3)c([N+](=O)[O-])c2)c1	1%	-65*	-21%	-42%	-18%
Cc1ccc(NC(=O)CN2C(=O)S/C(=C\c3ccc(-c4cccc(C(=O)O)c4C)o3)C2=O)cc1C	?	16	3%	13µM*	-5%
O=C(NCC(c1cccs1)N1CCOCC1)c1ccc(Cl)cc1 (configuration not stated)	?	14	nt	?	nt
Cc1ccc(NC(=O)c2ccc(NCCCN3CCC(C)CC3)c([N+](=O)[O-])c2)c(C)c1	-12%	?	1%	7%	5%
CCn1cc(C(=O)O)c(=O)c2cc(F)c(N3CCN(C(=S)NC(=O)c4ccc(OC)cc4)CC3)cc21	1%	13	-7%	-3%	?
C=CCOC(=O)Nc1nc(CCNC(=O)OC(C)(C)C)c(C(=O)O)s1	nt	-8	nt	nt	nt
SMILES	SW480 rereplic	IL1B secr inh	Gal4-VP16 FLuc	MCF10A rereplic	RORg inh
Cc1ccc(C(=O)Cn2nnc(-c3cccs3)n2)cc1	-1%	-12	-7%	-2%	9%
CC(C)(C)NC(=O)C1c2ccccc2OCC(=O)N1CCCN1CCOCC1 (configuration not stated)	nt	37	nt	nt	nt
O=C1C=CC(=O)N1CCNc1ncc(C(F)(F)F)cc1Cl	8.2µM*	-21	6.3µM*	5.8µM*	5µM*
CC12CC3CC(C)(C1)CC(C(=O)NC1=NCCS1)(C3)C2	3%	0	7.9µM*	8%	2.8µM*
CCOc1cc(C)c(C(C)C)cc1S(=O)(=O)n1cnc(C)c1	?	23	-2%	9.2µM*	17%
COCc1ccc(O)c2ncccc12	26%	118	3.2µM*	7.3µM*	6.3µM*
O=C(Nc1nnc(-c2ccc3c(c2)CCCC3)o1)c1c(F)cccc1F	-8%	3	4.5µM*	4%	0.5µM*
Cc1[nH]cnc1C(=O)N/N=C/c1ccc([N+](=O)[O-])s1	?	17	?	?	-30%
Cc1ccc2nc(Cl)c3cc(C(=O)N(CCN(C)C)Cc4ccco4)sc3c2c1	?	nt	-13%	16µM*	-32%
O=C(COc1ccccc1)Nc1ncn[nH]1	-24%	-5	-12%	14%	-1%
CC(=O)Nc1ccc(S(=O)(=O)NCCOc2ccc(Cl)cc2C)cc1	5%	-17	5µM*	-12%	?
C=C1CCC(O)C2(C)CCC3C(C)C(=O)OC3C12O (configuration not stated)	-10%	19	-6%	-2%	-2%
Cc1ccc(NC(=O)c2c(C(F)(F)F)nn(C)c2SCc2ccc(Cl)cc2)cc1C	?	-21	-1%	?	0.45µM*
COc1cc(/C=C/c2ccc3cccc([N+](=O)[O-])c3n2)ccc1OCC(=O)O	-1%	0	-19%	1%	9%
O=c1ccn(CCc2c[nH]c3ccccc23)c2c1CCCC2	-12%	-58*	5%	1%	?
Cc1ccc(N2CC(C(=O)Nc3cc(S(=O)(=O)N4CCCCC4)ccc3C)CC2=O)cc1 (configuration not stated)	nt	-20	nt	nt	nt
Cc1cc(-n2c(C)cc(C(=S)N3CCOCC3)c2C)ccc1Br	1%	?	?	?	8.9µM*
CC1CCN(CC(=O)N2CCCc3c2c(=O)oc2ccc(OCc4ccccc4)cc32)CC1	?	-25	?	11µM*	?
Cc1cc(=O)[nH]c(N/N=C2/CCCC/C2=C\c2ccccc2)n1	?	-10	18µM*	8%	6.3µM*
O=C(NC(=S)Nc1ccccc1)c1ccc(Br)o1	12%	19	0%	5%	3.2µM*
S=c1[nH]nc(COc2ccccc2)n1/N=C/c1ccc(Cl)cc1	9%	54	-16%	?	?
COc1cccc(-c2c(C(=O)N/N=C/c3ccc(C)o3)nnn2-c2nonc2N)c1	-1%	?	?	9%	10µM*
CC1(C(=O)Nc2ccc3c(c2)OCO3)CCN1C(=O)CCc1cccs1 (configuration not stated)	nt	-9	nt	nt	nt
C=CC(=O)N1C/C(=C/c2ccc(F)cc2)C(=O)/C(=C\c2ccc(F)cc2)C1	1.2µM*	-84*	nt	?	nt
